# According to PubChem BioAssay (NCATS):
# Inconclusive results are not listed. Where a call stands in place of a potency, no number is given. Calls of active or inactive are those of the source. Unless noted, calls follow the shape of the dose curve; as a rule, active = well fitted curve in the direction sought with a large enough effect; inconclusive = small, poorly fitted or top-dose-only effect, or another doubt; inactive = no such curve, though single readings can be large; an effect the other way counts as inactive or inconclusive. Non-standard residues stand in square brackets, D forms with d. Residues, ends and D or L forms follow the SMILES beside them. *: point of attachment. Sta = CC(C)C[C@H](N)[C@@H](O)CC(=O)O; Isovaleryl = CC(C)CC(=O)*
# How the values were obtained:
# [1] = biological target: Phenylethanolamine N-methyltransferase (Homo sapiens) (UniProt P11086); test: Confirmatory Screen for Target Class Profiling of Small Molecule Inhibitors of Methyltransferases (AID 1745852); conditions: MTase-Glo luminescence, SAH detection, recombinant enzyme, stronger effect = lower value; measured here: PNMT max response unless noted
# [2] = biological target: Metallo-beta-lactamase type 2 (Klebsiella pneumoniae) (UniProt C7C422); test: qHTS to identify inhibitors of the New Delhi Metallo-beta-lactamase (NDM): assay validation screen against the NCATS LOPAC Collection (AID 1794843); conditions: NDM-1 enzyme, nitrocefin hydrolysis, absorbance 485 nm; series mostly up to 38.4 µM;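 also: nitrocefin turnover by NDM-1 measured as 485 nm absorbance at plateau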
# Outline: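 Nitrocefin hydrolysis (50 uM substrate stock) by NDM-1, 2 nM final, was followed by 485 nm absorbance after compound preincubation; buffer was 50 mM HEPES pH 7.0, 1 uM ZnSO4, 0.01% Tween20.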
# [3] = biological target: Glutathione peroxidase 1 (Homo sapiens) (UniProt P07203); test: Primary qHTS Assay for Inhibitors of Recombinant Selenoprotein Glutathione Peroxidase 1 (GPX1) (AID 1845191); conditions: recombinant GPX1, GR-coupled NADPH fluorescence, 15 min; series mostly up to 48.8 µM; also: nearly all actives have a fitted effect of over 65% in size
# Outline: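 10 nM GPX1 + cpd, 30 min RT; start w/ 1 mM GSH, 0.5 mM cumene hydroperoxide, 0.5 mM NADPH, 100 nM GR, 0.01% BSA; buffer 50 mM Tris-HCl pH 7.5, 2 mM EDTA, 150 mM NaCl; Fl 340/450, 0 & 15 min.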
# [4] = NCATS anti-infectives library activity on HEK293 viability as a counter-qHTS vs the C. elegans viability qHTS (AID 1745854); conditions: HEK293 viability counter-screen; series mostly up to 41.8 µM;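 also: HEK293 cells exposed to compounds for 24 hr before the viability read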
# Outline: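 HEK293 cells (1,500/well) exposed 24 hr at 37C to 1:5 titrations, up to 41.7 uM final; counter-screen to a C. elegans viability qHTS. Viability by CellTiter-Glo luminescence after 10 min at room temperature; digitonin as control.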
# [5] = NCATS anti-infectives library activity on the primary C. elegans qHTS viability assay (AID 1745855; calls by dose curve; also: potency is read from the fitted curve at half-maximal effect); conditions: C. elegans worm area imaging, day 7; series mostly up to 41.8 µM
# Outline: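 Viability read-out is GFP fluorescence of PE254-GFP-FLuc C. elegans, measured by laser cytometry (488 nm) at day 0, 3 and 7. Ten L1 worms per well were incubated 7 days at 21 °C with compounds and bacterial capsules in S medium.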
# [6] = Viability counterscreen for antagonist of constitutive androstane receptor (CAR) against the NCATS DSHEA and TCM libraries (AID 1794837); conditions: CAR reporter cell line viability counterscreen, qHTS; series mostly up to 40 µM;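 also: compound exposure lasted 24 h before viability reading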
# Outline: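 Cells: HepG2 line carrying CYP2B6 reporter and hCAR, seeded and attached 5 h. Then pin-transferred test substances plus agonist CITCO at 48 uM final; 24 h incubation; fluorogenic viability reagent, 1 h.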
# [7] = Viability counterscreen for agonist of constitutive androstane receptor (CAR) against the NCATS DSHEA and TCM libraries (AID 1794838); conditions: HepG2 cell viability counterscreen, CAR agonist assay, co-treated with 0.75 µM CAR antagonist; series mostly up to 40 µM;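 also: HepG2 cells with CYP2B6 reporter and hCAR plus 0.75 µM PK11195 antagonist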
# Outline: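 Cell health was measured as CellTiter-Fluor signal in HepG2-CYP2B6-hCAR cells treated for 24 h with substances alongside the hCAR antagonist PK11195 (0.75 uM final).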
# [8] = biological target: Nuclear receptor subfamily 1 group I member 3 (Homo sapiens) (UniProt Q14994); test: Primary qHTS for agonist of constitutive androstane receptor (CAR) against the NCATS DSHEA and TCM libraries (AID 1794839); conditions: CAR agonist reporter cells, qHTS luminescence, CAR antagonist co-added at 0.75 µM; series mostly up to 40 µM;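 also: HepG2 cells expressing human CAR with a CYP2B6 reporter plus PK11195 antagonist; luciferase reporter luminescence read with ONE-Glo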
# Outline: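 qHTS, agonist mode: HepG2-CYP2B6-hCAR, 2,500 cells/well, 5 h attach; cpds + PK11195 0.75 µM final; 24 h, 37 °C, 5% CO2. Readouts: CellTiter-Fluor (405/540 nm), then ONE-Glo luminescence.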
# [9] = HepG2 viability counterscreen (readout 2: ATP content) against the NCATS DSHEA and TCM libraries (AID 1794840); conditions: ATP content luminescence; series mostly up to 27.3 µM
# Outline: (§1)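 Same wells read twice: first fluorescence from cleaved GF-AFC substrate (25 uM final, 30 min, 37C) for live-cell protease, then CellTiter-Glo luminescence after 30 min at room temperature for ATP. HepG2 cells were exposed ~24 h to substances.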
# [10] = HepG2 viability counterscreen (readout 1: protease activity) against the NCATS DSHEA and TCM libraries (AID 1794841); conditions: qHTS concentration series; series mostly up to 27.3 µM;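 also: cells exposed to compounds for about 24 h before the protease read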
# Outline: as §1
# Sequence of Phenylethanolamine N-methyltransferase (Homo sapiens) (P11086 whole entry, looked up): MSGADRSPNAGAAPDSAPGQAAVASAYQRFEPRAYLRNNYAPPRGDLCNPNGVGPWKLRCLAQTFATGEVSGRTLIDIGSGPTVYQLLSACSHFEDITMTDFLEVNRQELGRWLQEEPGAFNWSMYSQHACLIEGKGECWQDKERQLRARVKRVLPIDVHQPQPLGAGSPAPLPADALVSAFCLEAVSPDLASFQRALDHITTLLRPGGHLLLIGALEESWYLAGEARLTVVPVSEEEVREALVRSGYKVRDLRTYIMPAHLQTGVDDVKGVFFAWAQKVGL
# Sequence of Glutathione peroxidase 1 (Homo sapiens) (P07203 whole entry, looked up): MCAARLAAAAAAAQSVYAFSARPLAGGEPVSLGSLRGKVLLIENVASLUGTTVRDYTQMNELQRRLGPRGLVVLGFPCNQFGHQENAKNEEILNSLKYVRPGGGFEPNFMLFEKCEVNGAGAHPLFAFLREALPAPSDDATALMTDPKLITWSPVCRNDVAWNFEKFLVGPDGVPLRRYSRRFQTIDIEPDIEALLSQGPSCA
# Sequence of Metallo-beta-lactamase type 2 (Klebsiella pneumoniae) (C7C422 whole entry, looked up): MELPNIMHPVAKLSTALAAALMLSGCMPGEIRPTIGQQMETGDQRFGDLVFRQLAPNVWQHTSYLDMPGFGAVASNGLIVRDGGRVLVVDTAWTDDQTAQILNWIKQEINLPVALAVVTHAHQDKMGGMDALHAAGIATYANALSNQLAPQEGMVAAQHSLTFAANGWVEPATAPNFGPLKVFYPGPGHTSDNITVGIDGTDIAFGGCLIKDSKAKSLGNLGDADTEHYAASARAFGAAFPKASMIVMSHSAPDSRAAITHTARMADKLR
# Sequence of Nuclear receptor subfamily 1 group I member 3 (Homo sapiens) (Q14994 whole entry, looked up): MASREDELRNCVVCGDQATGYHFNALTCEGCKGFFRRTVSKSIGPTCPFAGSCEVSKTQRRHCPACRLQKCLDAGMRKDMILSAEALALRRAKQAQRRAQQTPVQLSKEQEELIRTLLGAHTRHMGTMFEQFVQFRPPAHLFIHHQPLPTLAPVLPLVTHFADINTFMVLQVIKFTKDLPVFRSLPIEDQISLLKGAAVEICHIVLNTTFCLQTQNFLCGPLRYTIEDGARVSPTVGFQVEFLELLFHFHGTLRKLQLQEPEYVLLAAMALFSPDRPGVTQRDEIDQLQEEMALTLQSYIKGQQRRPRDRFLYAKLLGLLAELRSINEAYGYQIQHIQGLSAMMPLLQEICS
smiles,measurement,setting,value
CCN(CC)CCOc1ccc(Nc2ncc3cc(-c4c(Cl)cccc4Cl)c(=O)n(C)c3n2)cc1,activity,[1],-2.93%
same,outcome,[2],inactive
same,Potency,[3],inactive
COc1ccc2cc([C@H](C)C(=O)O)ccc2c1,outcome,[4],inactive
same,Potency,[5],inactive
same,Potency,[3],inactive
N=C(N=C(N)N)N1CCOCC1,outcome,[4],inactive
same,Potency,[5],inactive
O=C1NC(=O)C(c2ccccc2[N+](=O)[O-])=C1Nc1ccc(O)c(Cl)c1,outcome,[4],inactive
same,outcome,[2],inactive
same,Potency,[3],inactive
Cc1cc(Cl)ccc1OCCCC(=O)NO,outcome,[4],inactive
same,outcome,[2],inactive
same,Potency,[3],inactive
Oc1ccc2ccccc2c1SSc1c(O)ccc2ccccc12,activity,[1],2.32%
same,outcome,[2],inactive
same,Potency,[3],inactive
C[C@H](Cc1ccc(O)c(O)c1)[C@@H](C)Cc1ccc(O)c(O)c1,activity,[1],-61.1%
same,outcome,[2],inactive
same,Potency,[3],inactive
Cc1c(OCC(F)(F)F)ccnc1CS(=O)c1nc2ccccc2[nH]1 (stereo not given),activity,[1],10%
same,Potency,[3],inactive
C[C@H](Cn1cnc2c(N)ncnc21)OCP(=O)(O)O,outcome,[4],inactive
O=c1oc2cc(O)ccc2s1,outcome,[4],inactive
same,Potency,[3],inactive
CC(C)CC(=O)N[C@H](C(=O)N[C@H](C(=O)N[C@@H](CC(C)C)[C@@H](O)CC(=O)N[C@@H](C)C(=O)N[C@@H](CC(C)C)[C@@H](O)CC(=O)O)C(C)C)C(C)C (Isovaleryl-VV[Sta]A[Sta]-OH),outcome,[4],inactive
same,Potency,[3],inactive
Clc1ccc(C(Cn2ccnc2)OCc2c(Cl)cccc2Cl)c(Cl)c1 (stereo not given),activity,[1],-12.3%
same,Potency,[3],inactive
CCN(CC)C(=S)SSC(=S)N(CC)CC,activity,[1],-2.02%
same,Potency,[3],inactive
CCOC(=O)C1=C[C@@H](OC(CC)CC)[C@H](NC(C)=O)[C@@H](N)C1,outcome,[4],inactive
same,Potency,[5],inactive
same,Potency,[3],inactive
Cc1ccc(Nc2nccc(N(C)c3ccc4c(C)n(C)nc4c3)n2)cc1S(N)(=O)=O,activity,[1],-2.8%
same,Potency,[3],inactive
CC(=O)NC[C@H]1CN(c2ccc(N3CCOCC3)c(F)c2)C(=O)O1,outcome,[4],inactive
same,outcome,[2],inactive
same,Potency,[3],inactive
CC(C)C[C@H](NC(=O)[C@H](Cc1ccccc1)NC(=O)c1cnccn1)B(O)O,Potency,[5],2.3 µM (active)
same,Potency,[3],inactive
CC(C)c1ccc2c(c1)c(SC(C)(C)C)c(CC(C)(C)C(=O)O)n2Cc1ccc(Cl)cc1,activity,[1],-5.81%
same,outcome,[2],inactive
same,Potency,[3],inactive
Oc1ccc(OCc2ccccc2)cc1,outcome,[4],inactive
same,Potency,[3],inactive
O=c1ccc2ccc(O)c(O)c2o1,activity,[1],2.42%
same,outcome,[2],inactive
same,Potency,[3],inactive
Cc1ccc(NC(=O)c2ccc(CN3CCN(C)CC3)cc2)cc1Nc1nccc(-c2cccnc2)n1,outcome,[4],inactive
same,Potency,[3],inactive
CC(C)[C@H](N)C(=O)OCCOCn1cnc2c(=O)[nH]c(N)nc21,outcome,[4],inactive
same,Potency,[3],inactive
CNC[C@H](O)c1ccc(O)c(O)c1,outcome,[2],inactive
same,Potency,[3],inactive
CC(C)c1nc(CN(C)C(=O)N[C@H](C(=O)N[C@@H](Cc2ccccc2)C[C@H](O)[C@H](Cc2ccccc2)NC(=O)OCc2cncs2)C(C)C)cs1,outcome,[4],inactive
same,Potency,[3],inactive
S=c1nc[nH]c2nc[nH]c12,Potency,[5],inactive
same,Potency,[3],inactive
CCN(CCO)CCCC(C)Nc1ccnc2cc(Cl)ccc12 (stereo not given),"activity change, negative = cytotoxicity",[4],-19.5% [at 3.71 µM] (inactive)
N[C@@H](Cc1cc(I)c(Oc2cc(I)c(O)c(I)c2)c(I)c1)C(=O)O,activity,[1],-6.64%
same,Potency,[3],inactive
COC(=O)N[C@H](C(=O)N[C@@H](Cc1ccccc1)[C@@H](O)CN(Cc1ccc(-c2ccccn2)cc1)NC(=O)[C@@H](NC(=O)OC)C(C)(C)C)C(C)(C)C,outcome,[4],inactive
same,Potency,[3],inactive
CCOC(=O)C(C)Oc1cccc2c(=O)n(CC(=O)Nc3ccc4c(c3)OCCO4)ccc12 (stereo not given),outcome,[2],inactive
same,Potency,[3],inactive
COc1c(O)cc2c(c1O)[C@@H]1O[C@H](CO)[C@@H](O)[C@H](O)[C@H]1OC2=O,activity,[1],-0.831%
same,outcome,[4],inactive
same,Potency,[3],inactive
COc1cc(Nc2c(C#N)cnc3cc(OCCCN4CCN(C)CC4)c(OC)cc23)c(Cl)cc1Cl,activity,[1],-96.9%
same,Potency,[3],inactive
CCOC(=O)c1c(C)n(C)c2ccc(O)cc12,outcome,[4],inactive
same,Potency,[3],inactive
N=C(N)c1ccc2cc(OC(=O)c3ccc(N=C(N)N)cc3)ccc2c1,outcome,[4],inactive
same,Potency,[5],inactive
same,Potency,[3],inactive
CN(C)C(=O)COC(=O)Cc1ccc(OC(=O)c2ccc(N=C(N)N)cc2)cc1,outcome,[4],inactive
same,Potency,[3],inactive
Cc1nc(Nc2ncc(C(=O)Nc3c(C)cccc3Cl)s2)cc(N2CCN(CCO)CC2)n1,activity,[1],-52.6%
same,outcome,[4],inactive
same,Potency,[3],inactive
O=P(O)(O)C(O)(Cn1ccnc1)P(=O)(O)O,"activity change, negative = cytotoxicity",[4],-5.55% [at 3.71 µM] (inactive)
same,Potency,[3],inactive
Cc1cc(O)c2c(c1)C(=O)c1cc(O)cc(O)c1C2=O,outcome,[6],inactive
same,outcome,[7],inactive
same,outcome,[8],inactive
same,outcome,[9],inactive
same,outcome,[10],inactive
same,outcome,[2],inactive
same,Potency,[3],inactive
